From the supplement of paper PMC10849652
Of roughly 7,900 targets only a part is listed; those with a hit were picked by preference. About 0.6% of all pairs of compound and target were hits. Values without a mark were called inactive.

compound: c1cn2cc(-c3ccc4cn[nH]c4c3)nc(Nc3ccc(N4CCOCC4)cc3)c2n1 [entospletinib]; assay: log2 fold change, soluble protein after heating vs DMSO (PISA); higher = thermal stabilisation; K562 cells, 10 uM, 30 min; active = over 0.2 and 3.5 SD of the protein, either way, in both replicates (recomputed)
Outline: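 Soluble protein was quantified by TMTpro 16plex LC-MS/MS after channel sums were equalised. It was obtained as the supernatant after 21,000xg for 90 min from pooled aliquots of K562 cells (2×10^6 cells/mL, 10 μM compound, 30 min) heated for 3 min across 48°C-58°C and extracted in PBS with 0.5% NP-40 at 4°C. Thermal stability values are relative to control samples and come from duplicates. They are given as log2 fold changes.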

UniProt Q16881, sequence (Q16881 whole entry, looked up): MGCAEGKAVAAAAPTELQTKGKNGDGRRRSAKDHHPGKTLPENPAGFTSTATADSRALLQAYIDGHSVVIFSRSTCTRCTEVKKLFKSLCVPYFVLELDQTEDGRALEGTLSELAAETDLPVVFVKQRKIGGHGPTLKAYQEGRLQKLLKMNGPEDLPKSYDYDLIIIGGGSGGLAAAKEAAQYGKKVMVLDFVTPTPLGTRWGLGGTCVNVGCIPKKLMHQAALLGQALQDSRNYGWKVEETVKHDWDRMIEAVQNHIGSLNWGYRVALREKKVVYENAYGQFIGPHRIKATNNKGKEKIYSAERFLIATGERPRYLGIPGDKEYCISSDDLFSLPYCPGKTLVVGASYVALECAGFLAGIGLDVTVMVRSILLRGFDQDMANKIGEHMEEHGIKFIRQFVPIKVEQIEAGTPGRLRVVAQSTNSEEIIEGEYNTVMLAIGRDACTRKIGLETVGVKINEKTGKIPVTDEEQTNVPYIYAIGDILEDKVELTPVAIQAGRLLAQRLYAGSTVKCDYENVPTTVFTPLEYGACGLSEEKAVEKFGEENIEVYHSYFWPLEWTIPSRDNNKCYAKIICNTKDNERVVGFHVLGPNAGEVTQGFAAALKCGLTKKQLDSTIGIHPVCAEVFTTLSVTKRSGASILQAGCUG
UniProt Q7Z6J8, sequence (Q7Z6J8 whole entry, looked up): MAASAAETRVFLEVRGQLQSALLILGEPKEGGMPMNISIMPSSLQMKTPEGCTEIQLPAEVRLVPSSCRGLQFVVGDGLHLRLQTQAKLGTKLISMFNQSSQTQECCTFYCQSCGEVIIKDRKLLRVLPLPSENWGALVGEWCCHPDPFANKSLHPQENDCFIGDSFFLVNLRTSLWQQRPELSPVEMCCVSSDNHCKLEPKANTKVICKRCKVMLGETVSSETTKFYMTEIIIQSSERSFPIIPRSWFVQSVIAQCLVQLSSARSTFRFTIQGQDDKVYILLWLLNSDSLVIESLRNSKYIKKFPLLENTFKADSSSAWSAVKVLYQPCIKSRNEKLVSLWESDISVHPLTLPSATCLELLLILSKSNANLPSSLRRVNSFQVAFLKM
UniProt Q9NUM4, sequence (Q9NUM4 whole entry, looked up): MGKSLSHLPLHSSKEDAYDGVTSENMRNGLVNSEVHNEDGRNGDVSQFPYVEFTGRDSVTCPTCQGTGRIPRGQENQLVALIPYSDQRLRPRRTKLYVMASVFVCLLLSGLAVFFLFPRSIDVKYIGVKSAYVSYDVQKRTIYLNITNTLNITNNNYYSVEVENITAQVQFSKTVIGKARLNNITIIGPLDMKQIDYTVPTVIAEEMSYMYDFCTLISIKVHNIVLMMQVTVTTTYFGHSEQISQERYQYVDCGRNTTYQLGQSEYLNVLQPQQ
UniProt O75717, sequence (O75717 whole entry, looked up): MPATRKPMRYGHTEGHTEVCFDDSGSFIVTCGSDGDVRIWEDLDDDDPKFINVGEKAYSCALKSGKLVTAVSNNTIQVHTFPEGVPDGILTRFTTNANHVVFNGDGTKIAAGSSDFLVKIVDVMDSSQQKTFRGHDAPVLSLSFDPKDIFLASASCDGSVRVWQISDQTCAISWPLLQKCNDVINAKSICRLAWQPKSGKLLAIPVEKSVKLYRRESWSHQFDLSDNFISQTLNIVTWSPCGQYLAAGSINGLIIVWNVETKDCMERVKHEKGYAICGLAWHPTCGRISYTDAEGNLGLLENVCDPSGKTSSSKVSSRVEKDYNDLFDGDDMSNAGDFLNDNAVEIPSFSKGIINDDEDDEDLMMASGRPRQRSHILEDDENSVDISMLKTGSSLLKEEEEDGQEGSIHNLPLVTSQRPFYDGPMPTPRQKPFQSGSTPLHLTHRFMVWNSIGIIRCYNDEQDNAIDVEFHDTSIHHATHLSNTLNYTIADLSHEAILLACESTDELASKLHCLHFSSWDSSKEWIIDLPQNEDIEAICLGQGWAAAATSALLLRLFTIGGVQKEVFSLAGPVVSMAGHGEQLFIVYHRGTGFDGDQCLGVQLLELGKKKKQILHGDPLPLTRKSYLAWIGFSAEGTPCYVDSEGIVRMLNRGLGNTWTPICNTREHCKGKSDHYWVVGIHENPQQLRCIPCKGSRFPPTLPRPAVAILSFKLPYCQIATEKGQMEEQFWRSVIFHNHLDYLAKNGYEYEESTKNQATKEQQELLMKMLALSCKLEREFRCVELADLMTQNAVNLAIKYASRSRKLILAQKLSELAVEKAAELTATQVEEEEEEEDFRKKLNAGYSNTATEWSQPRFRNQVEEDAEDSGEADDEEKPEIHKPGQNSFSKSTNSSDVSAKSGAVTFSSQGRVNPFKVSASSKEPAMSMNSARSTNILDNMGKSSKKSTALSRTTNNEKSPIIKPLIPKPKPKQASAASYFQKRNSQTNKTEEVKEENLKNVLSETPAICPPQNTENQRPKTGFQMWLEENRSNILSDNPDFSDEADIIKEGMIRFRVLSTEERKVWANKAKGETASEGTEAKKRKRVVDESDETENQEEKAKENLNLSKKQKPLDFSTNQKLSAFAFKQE
UniProt Q9H4A3, sequence (Q9H4A3 whole entry, looked up): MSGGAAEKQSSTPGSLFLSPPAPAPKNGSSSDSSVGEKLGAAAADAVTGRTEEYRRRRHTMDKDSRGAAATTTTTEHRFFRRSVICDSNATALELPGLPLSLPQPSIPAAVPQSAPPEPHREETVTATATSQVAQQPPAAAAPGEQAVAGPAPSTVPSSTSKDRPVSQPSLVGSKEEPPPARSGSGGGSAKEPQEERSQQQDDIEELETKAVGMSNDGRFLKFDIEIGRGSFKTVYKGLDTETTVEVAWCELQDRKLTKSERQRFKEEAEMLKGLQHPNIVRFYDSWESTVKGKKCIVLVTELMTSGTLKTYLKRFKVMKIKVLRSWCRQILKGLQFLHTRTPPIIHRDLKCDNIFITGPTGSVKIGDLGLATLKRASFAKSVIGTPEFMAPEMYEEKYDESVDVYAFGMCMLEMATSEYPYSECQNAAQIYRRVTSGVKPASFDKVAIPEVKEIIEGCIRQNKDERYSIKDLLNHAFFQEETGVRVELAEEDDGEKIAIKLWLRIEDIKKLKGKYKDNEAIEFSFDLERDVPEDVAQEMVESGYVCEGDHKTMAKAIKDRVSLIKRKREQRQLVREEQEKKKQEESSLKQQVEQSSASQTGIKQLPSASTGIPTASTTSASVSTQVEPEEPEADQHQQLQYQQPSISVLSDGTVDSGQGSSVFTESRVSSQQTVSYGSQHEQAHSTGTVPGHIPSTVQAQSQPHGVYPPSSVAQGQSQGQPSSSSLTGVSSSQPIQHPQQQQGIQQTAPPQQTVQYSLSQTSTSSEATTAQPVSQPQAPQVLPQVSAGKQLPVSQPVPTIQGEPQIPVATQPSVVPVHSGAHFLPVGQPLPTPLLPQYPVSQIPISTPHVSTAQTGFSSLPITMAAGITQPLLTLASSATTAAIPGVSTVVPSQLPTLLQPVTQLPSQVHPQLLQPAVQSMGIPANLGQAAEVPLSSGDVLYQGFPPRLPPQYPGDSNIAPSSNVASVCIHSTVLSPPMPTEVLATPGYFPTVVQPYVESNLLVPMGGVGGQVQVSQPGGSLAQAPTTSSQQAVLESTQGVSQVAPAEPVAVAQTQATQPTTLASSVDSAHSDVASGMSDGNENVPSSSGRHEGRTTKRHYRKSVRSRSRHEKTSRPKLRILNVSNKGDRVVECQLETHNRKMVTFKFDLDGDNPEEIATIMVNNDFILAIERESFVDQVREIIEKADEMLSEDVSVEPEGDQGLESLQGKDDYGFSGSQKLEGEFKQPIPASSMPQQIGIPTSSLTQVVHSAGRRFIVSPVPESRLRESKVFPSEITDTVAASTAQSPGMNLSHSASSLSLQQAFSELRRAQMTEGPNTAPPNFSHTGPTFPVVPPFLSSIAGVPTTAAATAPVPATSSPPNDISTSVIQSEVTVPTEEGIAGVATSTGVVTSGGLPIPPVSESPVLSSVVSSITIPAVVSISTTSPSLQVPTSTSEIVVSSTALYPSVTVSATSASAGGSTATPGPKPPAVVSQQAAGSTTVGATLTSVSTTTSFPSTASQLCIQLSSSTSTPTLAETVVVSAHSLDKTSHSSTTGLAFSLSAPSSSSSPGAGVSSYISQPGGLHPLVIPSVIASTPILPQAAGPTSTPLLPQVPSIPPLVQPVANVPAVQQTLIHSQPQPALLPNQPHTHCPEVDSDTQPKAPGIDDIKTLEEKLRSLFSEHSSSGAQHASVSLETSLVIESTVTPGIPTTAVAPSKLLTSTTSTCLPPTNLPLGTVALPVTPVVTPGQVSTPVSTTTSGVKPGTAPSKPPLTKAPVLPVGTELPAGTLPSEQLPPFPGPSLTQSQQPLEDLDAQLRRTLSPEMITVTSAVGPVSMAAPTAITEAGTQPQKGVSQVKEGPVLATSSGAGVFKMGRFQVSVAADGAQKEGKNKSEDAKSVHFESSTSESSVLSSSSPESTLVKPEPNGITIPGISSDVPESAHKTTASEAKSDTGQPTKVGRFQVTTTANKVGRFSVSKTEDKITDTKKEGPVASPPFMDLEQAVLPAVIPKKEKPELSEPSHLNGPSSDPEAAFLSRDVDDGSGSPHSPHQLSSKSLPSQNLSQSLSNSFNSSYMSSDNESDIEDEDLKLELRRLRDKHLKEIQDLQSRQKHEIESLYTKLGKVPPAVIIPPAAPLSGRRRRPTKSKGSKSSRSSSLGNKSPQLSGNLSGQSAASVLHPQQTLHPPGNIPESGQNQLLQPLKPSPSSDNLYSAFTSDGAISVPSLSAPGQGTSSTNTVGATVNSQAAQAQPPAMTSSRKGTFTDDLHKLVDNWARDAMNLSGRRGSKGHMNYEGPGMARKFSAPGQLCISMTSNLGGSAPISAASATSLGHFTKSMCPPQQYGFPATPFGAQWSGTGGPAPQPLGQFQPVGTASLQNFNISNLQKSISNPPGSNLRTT
UniProt Q01081, sequence (Q01081 whole entry, looked up): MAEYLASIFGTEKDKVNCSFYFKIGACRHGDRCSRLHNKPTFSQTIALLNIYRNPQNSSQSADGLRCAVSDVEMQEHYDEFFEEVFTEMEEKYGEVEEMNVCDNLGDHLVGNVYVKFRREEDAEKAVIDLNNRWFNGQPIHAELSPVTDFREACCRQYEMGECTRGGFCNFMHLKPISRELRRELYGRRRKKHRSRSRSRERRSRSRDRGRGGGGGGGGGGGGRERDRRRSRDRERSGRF

TNPO1 (UniProt Q92973) was tested. Which log2 fold change did it give?
Its log2 fold change is -0.001.

For TNFRSF8 (UniProt P28908), which log2 fold change is on record?
The log2 fold change was 0.002.

TRMT61A (UniProt Q96FX7) was tested. Which log2 fold change did it give?
The log2 fold change was 0.123.

How did the log2 fold change turn out when VRK2 (UniProt Q86Y07) was run?
Its log2 fold change is -0.078.

Which log2 fold change does the source give for UBA52 (UniProt P62987) here?
The log2 fold change was 0.159.

How did the log2 fold change turn out when USO1 isoform 2 (UniProt O60763) was run?
The log2 fold change was -0.017.

For WNK1 isoform 7 (UniProt Q9H4A3), which log2 fold change is on record?
The log2 fold change was -0.005.

WASHC3 (UniProt Q9Y3C0) was tested. Which log2 fold change did it give?
The log2 fold change was 0.007.

With WDR11 (UniProt Q9BZH6) as the target, how does the log2 fold change read?
The log2 fold change was -0.403.

UBIAD1 (UniProt Q9Y5Z9) was tested. Which log2 fold change did it give?
Its log2 fold change is -0.013.

TMEM208 (UniProt Q9BTX3) was tested. Which log2 fold change did it give?
Its log2 fold change is -0.062.

Which log2 fold change does the source give for TVP23C (UniProt Q96ET8) here?
The log2 fold change was 0.419 (active).

How did the log2 fold change turn out when TTC4 (UniProt O95801) was run?
Its log2 fold change is -0.002.

How did the log2 fold change turn out when UBE2J1 (UniProt Q9Y385) was run?
The log2 fold change was 0.

TMEM164 (UniProt Q5U3C3) was tested. Which log2 fold change did it give?
Its log2 fold change is 0.007.

How did the log2 fold change turn out when WDHD1 (UniProt O75717) was run?
Its log2 fold change is -0.019.

WAPL isoform 3 (UniProt Q7Z5K2) was tested. Which log2 fold change did it give?
The log2 fold change was -0.037.

With VPS33A (UniProt Q96AX1) as the target, how does the log2 fold change read?
The log2 fold change was 0.099.

Which log2 fold change does the source give for TXNRD1 isoform 7 (UniProt Q16881) here?
The log2 fold change was 0.04.

How did the log2 fold change turn out when TRAPPC13 isoform 5 (UniProt A5PLN9) was run?
The log2 fold change was -0.022.

With TMEM177 (UniProt Q53S58) as the target, how does the log2 fold change read?
Its log2 fold change is 0.02.

Which log2 fold change does the source give for VPS13B (UniProt Q7Z7G8) here?
Its log2 fold change is 0.053.

With USP48 isoform 8 (UniProt Q86UV5) as the target, how does the log2 fold change read?
The log2 fold change was 0.067.

UBE2D1 (UniProt P51668) was tested. Which log2 fold change did it give?
Its log2 fold change is -0.025.

How did the log2 fold change turn out when TMTC3 (UniProt Q6ZXV5) was run?
The log2 fold change was 0.007.

TXNRD1 (UniProt Q16881) was tested. Which log2 fold change did it give?
Its log2 fold change is 0.054.

UFD1 isoform 1 (UniProt Q92890) was tested. Which log2 fold change did it give?
Its log2 fold change is -0.047.

How did the log2 fold change turn out when TMEM106B (UniProt Q9NUM4) was run?
Its log2 fold change is -0.049.

For UBAP2L isoform 1 (UniProt Q14157), which log2 fold change is on record?
The log2 fold change was -0.065.

Which log2 fold change does the source give for VPS8 (UniProt Q8N3P4) here?
Its log2 fold change is 0.034.

Which log2 fold change does the source give for UBE3D (UniProt Q7Z6J8) here?
The log2 fold change was 0.091.

For U2AF1 isoform 2 (UniProt Q01081), which log2 fold change is on record?
Its log2 fold change is -0.052.

How did the log2 fold change turn out when UNC119B (UniProt A6NIH7) was run?
Its log2 fold change is -0.055.

For TXN2 (UniProt Q99757), which log2 fold change is on record?
The log2 fold change was 0.

With UTP3 (UniProt Q9NQZ2) as the target, how does the log2 fold change read?
The log2 fold change was -0.009.

How did the log2 fold change turn out when UBE2J2 isoform 3 (UniProt Q8N2K1) was run?
The log2 fold change was -0.028.

How did the log2 fold change turn out when WRB (UniProt O00258) was run?
Its log2 fold change is 0.005.

VPS11 (UniProt Q9H270) was tested. Which log2 fold change did it give?
The log2 fold change was 0.04.

With USP3 (UniProt Q9Y6I4) as the target, how does the log2 fold change read?
Its log2 fold change is -0.003.
